# Data taken from the supplement of paper PMC12632987.
# T1: USP38, Q8NB14
# T1 chain: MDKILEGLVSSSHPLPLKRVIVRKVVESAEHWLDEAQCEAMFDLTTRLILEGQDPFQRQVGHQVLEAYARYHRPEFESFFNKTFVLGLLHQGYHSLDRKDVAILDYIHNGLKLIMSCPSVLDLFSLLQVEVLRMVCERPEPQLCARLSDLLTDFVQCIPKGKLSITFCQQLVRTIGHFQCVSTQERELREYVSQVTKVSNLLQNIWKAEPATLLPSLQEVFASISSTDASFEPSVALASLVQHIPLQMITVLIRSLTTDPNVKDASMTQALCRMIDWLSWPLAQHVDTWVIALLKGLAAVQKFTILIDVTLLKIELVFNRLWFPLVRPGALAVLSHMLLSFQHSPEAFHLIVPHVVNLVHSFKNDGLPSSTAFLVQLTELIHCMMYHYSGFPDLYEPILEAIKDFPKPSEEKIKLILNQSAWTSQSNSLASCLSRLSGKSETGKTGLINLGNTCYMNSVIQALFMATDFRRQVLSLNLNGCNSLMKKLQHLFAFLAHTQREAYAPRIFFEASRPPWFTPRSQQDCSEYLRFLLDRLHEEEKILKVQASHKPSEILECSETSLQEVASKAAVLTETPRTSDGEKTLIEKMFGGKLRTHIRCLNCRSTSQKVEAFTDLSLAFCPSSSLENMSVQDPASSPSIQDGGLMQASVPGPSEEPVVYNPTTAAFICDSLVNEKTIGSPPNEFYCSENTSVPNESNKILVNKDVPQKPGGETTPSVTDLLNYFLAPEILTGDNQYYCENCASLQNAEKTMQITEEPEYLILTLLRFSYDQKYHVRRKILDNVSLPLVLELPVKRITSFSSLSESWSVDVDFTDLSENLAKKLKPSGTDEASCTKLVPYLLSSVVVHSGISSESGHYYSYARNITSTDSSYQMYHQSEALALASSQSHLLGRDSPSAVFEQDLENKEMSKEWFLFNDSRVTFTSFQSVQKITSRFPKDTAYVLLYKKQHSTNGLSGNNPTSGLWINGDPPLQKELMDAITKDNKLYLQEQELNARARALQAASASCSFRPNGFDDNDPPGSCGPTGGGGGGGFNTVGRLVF
# Target: T1, USP38, Q8NB14
# Assay: median log2 fold change of GCK-ALFA target abundance (FLAG IP / Myc IP barcode read proportion) (log2 ratio); each designed protein is fused to an ALFA-tag nanobody in HEK293 cells to bring the named protein to FLAG-tagged glucokinase (GCK); Myc marks an untargeted standard; higher = target protein stabilised (more abundant)
# Conditions: target protein: 3xFLAG-MCP-GCK-ALFA reporter; HEK293 landing pad (RPLP)
# Procedure, shortened: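 HEK293 landing-pad cells received a recombined binder library fused to the ALFA nanobody and were induced with 2 μg mL^−1 doxycycline, then transfected with a plasmid encoding a FLAG-tagged target and a Myc-tagged standard. Lysates were collected after 48 h for anti-FLAG and anti-Myc immunoprecipitation, and the circular RNA barcodes were reverse transcribed, amplified and sequenced. Target abundance for each binder is the median log2 ratio of FLAG to Myc barcode read proportions. Barcodes had to reach a proportion of at least 10^−7 in both replicates, each binder needed at least 3 barcodes per replicate, a pseudocount of 10^−6 was applied, and the two replicates were pooled.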
row,Binder,median log2 fold change
1,usp_38_diff_out_1_153_35 (protein) SELDKLKAELADITAKANALKKEIEAAIKAGTMTREKVDAAWDELGALAKRLAEIRSKAAENPELYPKLKADIDAANAALDAAIDALNEAATKVFLKEAE,0.136
2,usp_38_diff_out_1_153_34 (protein) SRLEELRKRVEEITKRAKELKKRAEELIESGEATLEKVDELADELGRLAVELREVRSEAAEDGDYYRELKPLFDEAEKALNEAVDALNEAGRLVFLKEAE,0.122
3,usp_38_diff_out_1_162_42 (protein) KLEELLEQAKRALAEAEELLERAEEALAAGRLEEARRYLDRAWDALGRLAQLLREARRLLRELSPEEREKARKQLKELEARADELIDRLVELEREVFLRE,-0.0981
4,usp_38_diff_out_1_101_9 (protein) MEAELAAAKAAFDAAAAALLKAAEDALAKIKAEGTPEQAAEMERHLAAIKSFIADSRKTLEEIAEQDKEAAIEFANAATTVLNILTAEVKEETARLLAKA,-0.957
5,usp_38_diff_out_1_162_43 (protein) DVEKVLEQAKELLEKAEKKIKEAEKALKEGKLEEAEKYLDEAWELLGQLAKLLREARRLRRELDPERQAEVTKKLKELNEKANKLIDKLTKLEEEVFLKK,-1.34
6,usp_38_diff_out_1_162_37 (protein) RAEELLERLREHTERLRRLVEEAKRRLDTLSAEELRAMADELADAIAETDELIREARRLMVDLDPERREEARRAIEEARRAADEAVEVYEQLVLRSIELE,0.216
7,usp_38_diff_out_1_153_22 (protein) MKEEELEKKVEEIKKKAKELLKEAKKLLESGKATREEVDKLADELGKLAVELRELRSEAAEDEEVYKKLKEKFKEAEKALNEAVDALNEAARRVFLKEAE,0.146
8,usp_38_diff_out_1_153_31 (protein) SELEELRERIERLTREARELEREARELIESGEATREKVDELADRLGRLAVELRELRSKAAESGEYYKELKPLFEEAEEALNRAVDALNEAGRLVFEREAE,0.15
9,usp_38_diff_out_1_153_21 (protein) SELEELKKELEEILEEAKKLKEEIEKLIKEGKMTLEKVDKLADELGRLSKRFREIRSKAAENPEYYEKLKELFKETEEELNKAVDALNEAGRLVFLKEAE,0.358
10,usp_38_diff_out_1_162_38 (protein) ELEELLKEAEEAIERARELLERAEEAFAAGDLETAERLLREAADELGRAAQLLREARRLLRELPPEEREKYRERLEELERELDELIDRYTALATEVFLAR,0.219
11,usp_38_diff_out_1_153_24 (protein) VKLEELKKRVEEITKRAKELKKEAEELLKSGNATREEVDRLADELGRLAVELRELRSIAAEDEEVYKALKPLFKEANEALDEAVDALNEAGRRVFLKEAE,0.085
12,usp_38_diff_out_1_162_40 (protein) ELEEVLREAREAIERARELLERAKEALEEGRLEEAERLLDEAADELGRAARLLREARRLLRELPPEEREKYREELEKLERELRELIDEYTELAREVFLRR,-0.209
13,usp_38_diff_out_1_147_13 (protein) SAADEADREAEAEAREKLRRFAWESLEELEKNRDKLSLDRLTIGAGGLLVVALELGDEELLLRVAALLLEDPEVLARVRARLSPEERARLEAAVARVRAA,-1.17
14,usp_38_diff_out_1_153_17 (protein) SRLEELKKRLEEILEEAKRLKEEIERLIAEGTMTREKVDEYADRLGKLAVEFREIRAEAAEDPEIYKELKELFKETEKALNEAVDALERAGRLVFLREAE,-0.168
15,usp_38_diff_out_1_153_36 (protein) SELDELKARLDAITAEANALKAEINAAIEAGTMTREQVDAAWDRLGALAKELAEIRAKAAEKPELYPQLKPAIDAATAALNAAIDALNEAARLVFLREAE,0.22
16,usp_38_diff_out_1_153_32 (protein) SELEELKKKVEEITKKAKELKKEAEKLIADGTATLEKVDALADELGALAVELREIRSKAAESGDYYKKLKPLFDEANAALNEAVDALNRAGTLVFEREAE,-0.165

row,Binder,median log2 fold change
1,usp_38_diff_out_1_162_39 (protein) RLEELLEEARRAIEEARRLLEEAERAFKAGDLEEARRLLDRAADALGRAAQLLREARRLMRDLPPEEREKVREELDRLEEELDRLIDRYTELATRVFLAE,0.185
2,usp_38_diff_out_1_162_41 (protein) DIEKVLEQAQKALEEAEKLLKEAEKALKEGDLEEAEKYIRKAWDKLGQLAQLLREARRLLRELSPEERKKYREQLDKLEAKADELIDRLVKLEKEVFLKK,-0.214
3,usp_38_diff_out_1_153_29 (protein) SELEELKARVEKITKEAEALKKEAEKLIADGTATREKVDALADKLGALAVELREIKSKAAESGEYYKKLKPLFDKAEAALNEAVDALNRAATLVFEREAA,-0.161
4,usp_38_diff_out_1_153_26 (protein) SELEKLEKEIKKITEEAKKLKEEAEKLIEDGTATREKVDELADRLGKLAVELREIRSKAAESGDYYKKLKPLFEEAEKALNEAVDALNKAGTLVFEKEAE,0.457
5,usp_38_diff_out_1_153_28 (protein) SKLEELKKRVEEITKEAKELKKEAEKLIKSGKATLEKVEELADKLGKLSVELREIRSEAAEDEEYYKELKPLFKEAEKALNEAVDALEKAGRLVFEKMAE,-0.31
6,usp_38_diff_out_1_153_27 (protein) SELEELKKKIEEITKEAEKLKKEAEKLIKDGTATREKVDELADKLGKLAVELREIRSKAAESGEYYKKLKPLFKKAEKALNEAVDALNKAATLVFEKEAE,0.0209
7,usp_38_diff_out_1_153_19 (protein) SELEELKKELEKIKEEAKKLKEEIEKLIKEGKMTREKVDEYADKLGELAKRFREIRSKLAQNPEAYKELKELLKETEKELNEAVDALNEAGRLVFLKEAE,-0.00147
8,usp_38_diff_out_1_153_25 (protein) SELEELKKKVEEIKKEAEKLKKEAEELIKSGEATREKVEELADKLGKLSVELREIRSKAAESGEYYKELKPLFKEAEEALNEAVDALEKAAREVFLKEAE,-0.027
9,usp_38_diff_out_1_147_14 (protein) SAADEADAAAQAEIDERLRRFARESLDDFEANRDRYSPDRATVALGGLITTAIELGDRELLLRAAALLLKDPAVRAAVLARLDPAARAAFEEAEAEVRAA,0.247
10,usp_38_diff_out_1_153_23 (protein) MKEEELRKRLEEIKKKAEELKKEAEALLKSGNATREKVDALADKLGALAVELRELKALAAQDPEVYKALKPLFKETEKALNEAVDALNEAARQVFLKEAE,0.0874
11,usp_38_diff_out_1_153_18 (protein) SRLDELRARLERILAEARELKAEIKALIEAGTMTREKVEEYADRLAALAAEFREIRAEAAEDPAAYAALRPLFRETQAALDEAVDALEEAGRLVFEREAE,0.0475
12,usp_38_diff_out_1_147_15 (protein) SPADEADAEAEAEARERLREFARESLDELEANRDRLSLDRRVTQAGGLFTIAVELGDRELLLRVAALLLEDPEALAAVRARLSPEERAALEAAVAEVRAA,0.0346
13,usp_38_diff_out_1_153_16 (protein) SELEKMKEELEKILEEAKKLKEEIEKLIKEGKMTREKVDKYADELAELAKRFRELRSKAAENPEYYKELKELFKETLKALNEAVDALTKAAEQVFLKEAE,-0.51
14,usp_38_diff_out_1_153_30 (protein) SELEELEKEIKKITEEAKKLKKEAEELIKSGKATREKVDKLADELGKLAVRLREIRSKAAESGDYYKKLKPLFKEAEKALNEAVDALEKAGRLVFEKEAE,-0.0674
15,usp_38_diff_out_1_153_20 (protein) SRLEELRKELEEILEEAKRLRDEIERLIAEGRMTRELVDRYADRLGELAARFREIRAELADDPEAYKELRPLLKETQAALDAAVDALERAGRLVFLREAE,-0.0906
16,usp_38_diff_out_1_153_33 (protein) SKLEELKARVEALTAEAKALEKEAKALIESGKATREKVDALADRLGALAVELRELRSEAAESGEYYKELKPLFDEANAALDAAVDALEKLGRLVFEKEAE,0.179
